Sampled rows, rich in hits. Any-hit rate of the full collection: about 0.9%.
CDC25B CDK2 inh: human CDC25B-CDK2/CyclinA binding inhibition; HTRF CDC25B-CDK2/CyclinA binding, anti-His/anti-Flag; stronger effect = higher value; 0.72% of 94,000 active; z-score (test concentration not listed); P30305+P24941; in the data active = z-score above about 3.2
TAR Tat displ: HIV-1 TAR-Tat binding disruption | HIV-1 TAR RNA, Tat peptide displacement FRET; stronger effect = higher value | z-score (concentration not given with the values) | 0.6% of 100,000 active; active = z-score of 3 or more in at least 2 runs
A number is an active result; 0 = inactive; - = not tested or not shown.

SMILES	CDC25B CDK2 inh	TAR Tat displ
CCN(CC)CCNc1cc(N2CCOCC2)c2noc3c2c1C(=O)c1ccccc1-3	0	6.5
COc1cccc([C@@H]2Nc3ccc(C(=O)O)cc3[C@@H]3C=CC[C@@H]32)c1	0	14
Cc1cc(C)c2c(-n3c(C)ccc3C)nn(CC(=O)NC(C)C)c2n1	-	0
O=C(CSc1nnc(-c2cccnc2)o1)NCC1CCCO1 (stereo not given)	0	0
CCOC(=O)c1cnc2ccc(Br)cc2c1NCc1ccco1	0	0
O=C(N1CCCC1)C1(c2cccs2)CCOCC1	-	0
COc1cccc(C2CC(=O)N3CN(c4ccccc4)CSC3=C2C#N)c1 (stereo not given)	0	0
COc1ccc(S(=O)(=O)N(C(=O)c2ccco2)c2cc3sc(=O)oc3c3ccccc23)cc1	16	0
COc1ccc(Nc2cc(N3CCC(=O)CC3)c3noc4c3c2C(=O)c2ccccc2-4)cc1	0	0
CN(C)c1ccc(Nc2cc(N3CCOCC3)c3noc4c3c2C(=O)c2ccccc2-4)cc1	0	0
O=C(Nc1cccc([N+](=O)[O-])c1)c1ccc2c(c1)C(=O)N(c1cccc3ccccc13)C2=O	0	-
Fc1ccc(-c2cn3ccccc3n2)cc1	0	0
O=C(O)c1ccccc1C(=O)Nc1ccc2c(c1)C(=O)c1ccccc1C2=O	7.8	-
Cc1ccc(/C=C/c2nn3c(-c4ccco4)nnc3s2)cc1	0	0
Cc1nc2cc(NCc3ccco3)ccc2n1C	16.1	0
COc1ccc(S(=O)(=O)OCC(F)([N+](=O)[O-])[N+](=O)[O-])cc1Br	4.2	-
O=c1cc(-c2ccc(F)cc2)nc(N2CCN(Cc3ccc4c(c3)OCO4)CC2)[nH]1	-	0
COc1ccc(CNc2cc(-c3ccccc3)nc3nncn23)cc1	0	0
O=C(Nc1ccccc1Cl)Nc1c[nH]c(=O)[nH]c1=O	-	0
COc1ccc(-n2nnc(-c3nc(-c4ccccc4Cl)no3)c2N)cc1	-	0
Cc1ccc(OCCSc2nnc(-c3ccc4c(c3)OCCCO4)n2C)cc1C	-	0
CCN(CC)CCNC(=O)c1ccc2c(=O)[nH]c3c(C(=O)NC(C)C)sc(=S)n3c2c1	-	6.41
Clc1ccccc1/C=C/c1nn2c(-c3ccco3)nnc2s1	0	18.8
O=C(O)c1cc(O)c(O)c(O)c1	-	6.76
O=C(CN1C(=O)CSc2ccc(S(=O)(=O)N3CCOCC3)cc21)N1CCc2ccccc21	-	0
SMILES	CDC25B CDK2 inh	TAR Tat displ
COc1cc(C2CC(c3c(O)n(C)c(=O)n(C)c3=O)=Nc3ccccc3S2)ccc1O (stereo not given)	0	0
Cc1noc2ncnc(N(CCO)c3ccccc3)c12	-	0
CCOCCCNc1cc(N2CCN(c3ccccc3)CC2)c2noc3c2c1C(=O)c1ccccc1-3	0	0
COC(=O)c1cc(S(=O)(=O)N2c3ccccc3CC2C)c[nH]1 (stereo not given)	-	22
O=C1CC(=O)Nc2cc(S(=O)(=O)Nc3ccc4c(c3)OCO4)ccc2N1	-	18
CC1CCN(c2cc(NC(C)C)c3c4c(onc24)-c2ccccc2C3=O)CC1	0	0
Cc1ccc(-n2cnc3cc(NCc4ccncc4)ccc32)cc1	0	0
Cc1nc2cc(NCc3ccncc3)ccc2n1C	13.9	0
Cc1ccc(N2C(=O)C3N=NN(Cc4ccc(F)cc4)C3C2=O)cc1 (stereo not given)	0	0
COc1ccc(C2C(C(=O)OC(C)C)=C(C)NC(C)=C2C(=O)OC(C)C)cc1OC	0	-
Cn1c(C(=O)NCc2ccco2)cc2oc3ccccc3c21	0	-
CC(=O)N1N=C(c2cc(C)nc3ccccc23)OC1c1cccs1 (stereo not given)	-	3.8
COc1ccc(OCCNC(=O)c2c(C)noc2-c2c(F)cccc2Cl)cc1	0	-
Cc1cc(C)n(CCCO)c(=O)c1C#N	0	0
Cc1sc2c(c1C)CSC(C(=O)NC1CCCCC1)=C2	-	0
CCOc1ccc(Nc2nc(N)c([N+](=O)[O-])c(N3CCCCC3)n2)cc1	-	0
O=C1c2ccccc2-c2onc3c(N4CCOCC4)cc(NCCN4CCCC4)c1c23	0	0
C=CC(=C)CC(NC)c1ccccc1 (stereo not given)	16.2	0
COc1cccc(C2Nc3c(C)cccc3-c3cc(C)nn32)c1O (stereo not given)	0	0
O=C(O)c1cc(O)c2c(c1)C(=O)c1cc(O)cc(O)c1C2=O	-	9.5
CN1CCc2c(sc(N)c2C#N)C1	-	0
CCOC(=O)COc1ccc2c(C(F)(F)F)cc(=O)oc2c1	0	-
COCCNC(=O)c1cccn1-c1nnc(N2CCCCC2)s1	-	0
CCCn1cc(-c2ccccc2)nc1C	-	0
Cc1cc2nc(CN(C)c3ccc(Cl)cc3)cc(=O)n2o1	-	0
SMILES	CDC25B CDK2 inh	TAR Tat displ
O=C(O)c1cc(=O)c2ccccc2[nH]1	0	0
O=C(NC(NC(=S)Nc1cccc2ccccc12)C(Cl)(Cl)Cl)c1ccccc1F (stereo not given)	5.27	-
CCOC(=O)c1sc(NC(=O)C(CC)Sc2nnc3c4ccccc4n(CC)c3n2)nc1C (stereo not given)	0	0
Cc1ccc(Cl)c2c1NC(=O)C2(O)CC(=O)c1ccc(F)cc1 (stereo not given)	0	0
Cc1ccc2c(C)nc(Nc3nc4c(c(=O)[nH]3)CCC4)nc2c1	10	-
CC(=O)Oc1cccc(O)c1	-	0
O=C(O)c1cc(Nc2nc(-c3cccnc3)cs2)ccc1O	0	4.4
Cc1ccc(C)n1-c1ccc(Cl)c(C(=O)O)c1	0	16.3
COC(=O)c1c(N)n(-c2ccc(OC)c(OC)c2)c2nc3ccccc3nc12	10.2	0
CC1(C)CC(=O)C2=C(C1)NC1=C(C(=O)c3ccccc31)C2c1cccs1 (stereo not given)	0	0
CN1C(=O)Cc2cc(S(=O)(=O)CCC(=O)N3CCc4ccccc4C3)ccc21	-	0
CCOc1cc(CNc2ccc3[nH]c(=O)[nH]c3c2)cc(Br)c1OC	6.1	0
COCCNC(=O)Nc1cc2ccc(OC)cc2n1C	0	0
CC(=O)Nc1nc(C)c(-c2csc(Nc3ccc(Cl)cc3)n2)s1	0	0
COc1ccc(N2CSC3=C(C#N)C(c4c(OC)ccc5ccccc45)CC(=O)N3C2)cc1 (stereo not given)	6.4	0
Cc1ccc(C2CC(c3c(O)n(C)c(=O)[nH]c3=O)=Nc3ccccc3S2)s1 (stereo not given)	0	0
CC1CCCCN1CCCNC(=O)CCCN1C(=O)CCn2nc(-c3cccn3C)cc21 (stereo not given)	-	0
Nc1ccc2nc(/C=C/c3ccccc3)[nH]c2c1	0	0
CCN1CCN(c2cc(NC3CCCCC3)c3c4c(onc24)-c2ccccc2C3=O)CC1	0	4.3
CCNc1cc(N2CCN(CCO)CC2)c2noc3c2c1C(=O)c1ccccc1-3	8.1	15
CC1(O)Cc2[nH][nH]c(=O)c2C(c2cccc(Br)c2)C1C(=O)OCc1ccccc1 (stereo not given)	0	0
Cc1cc(NC(=O)CSc2nc(-c3ccco3)nc3c2c(=O)n(C)c(=O)n3C)no1	0	-
CCC(=O)Nc1nc2c(s1)CC(C(C)(C)C)CC2 (stereo not given)	0	0
Fc1ccc(-c2noc3ncnc(Nc4cccc(Cl)c4)c23)cc1	-	0
COC(=O)c1ccc(C2Nc3ccc(OC)cc3C3C=CCC32)cc1 (stereo not given)	0	0
CCc1ccc(C2Nc3ccc(C(=O)O)cc3C3C=CCC32)cc1 (stereo not given)	0	-
